Source: PubChem BioAssay
In the library only some 3.3% were active in any assay of this set; here they are far more common.
Sm TGR inh: blocks Schistosoma mansoni thioredoxin glutathione reductase. Q962Y6. purified TGR, DTNB reduction, TNB absorbance 405 nm. Potency, µM (highest dose often 114 µM), usual class: inhibitors. 3% of 360,000 active. AID 485364; further: nearly all actives have a fitted effect of over 60% in size
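TGR 20 nM + NADPH 100 uM (dispensed conc.), cpd preinc 15 min RT; start with NADPH (500 uM addition) then DTNB (15 mM addition). Kinetic TNB absorbance, 405 nm filter. Four-parameter Hill fit across titration.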
AmpC inh no detg: inhibitors of E. coli AmpC beta-lactamase without detergent; Potency, µM (series often up to 57.1 µM), most hits filed as inhibitors; AID 485341; 0.52% of 330,000 active; AmpC nitrocefin hydrolysis, absorbance 480 nm, 0.0001% Triton; further: nearly all actives have a fitted effect of over 20% in size
Target sequence (P00811 whole entry, looked up): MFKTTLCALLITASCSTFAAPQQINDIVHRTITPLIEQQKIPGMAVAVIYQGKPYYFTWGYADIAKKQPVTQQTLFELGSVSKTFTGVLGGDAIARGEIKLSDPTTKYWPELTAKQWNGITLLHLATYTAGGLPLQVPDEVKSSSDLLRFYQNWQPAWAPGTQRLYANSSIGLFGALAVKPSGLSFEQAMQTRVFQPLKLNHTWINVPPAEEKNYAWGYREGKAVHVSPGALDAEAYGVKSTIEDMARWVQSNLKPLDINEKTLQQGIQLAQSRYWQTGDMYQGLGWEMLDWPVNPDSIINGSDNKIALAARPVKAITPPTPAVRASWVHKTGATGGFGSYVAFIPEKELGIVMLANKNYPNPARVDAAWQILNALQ
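20 mM phosphate pH 7.0 + 0.01% (detergent screen) or 0.0001% Triton X-100; 5.3 nM AmpC reagent; cpd preinc 15 min RT; nitrocefin (800 uM stock) to start; A480 q20 s × 4 min; Activity was normalised to no-enzyme and no-compound control wells.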
AmpC detergent: inhibitors of E. coli AmpC beta-lactamase with detergent | 0.041% of 370,000 active | Potency, µM (titrated, usually from 114 µM), most hits filed as inhibitors | AmpC hydrolysis of nitrocefin, absorbance 480 nm, 0.01% Triton; further: nearly all actives have a fitted effect of over 25% in size
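AmpC (5.3 nM in the dispensed reagent) in 20 mM phosphate pH 7.0 with 0.01% (detergent screen) or 0.0001% Triton X-100 was preincubated with compounds for 15 min at room temperature. Nitrocefin was then added from an 800 uM solution, and hydrolysis was followed at 480 nm.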
Large screens that a line does not name were inactive. The call rests on the fitted dose curve; in most records, active means well fitted curve in the direction sought with a large enough effect; inconclusive means small, poorly fitted or top-dose-only effect, or another doubt; inactive means no such curve, though single readings can be large; an effect the other way counts as inactive or inconclusive.

CNC(=O)NC(=O)CSc1nc2sccc2c(=O)n1-c1ccccc1	none
O=C1CSC(c2cccc([N+](=O)[O-])c2)N1CCc1ccccc1 (stereo unspecified)	none
CSc1ccc(COC(=O)CCS(=O)(=O)c2ccc(C)cc2)cc1	AmpC detergent inconclusive
O=C(CN1C(=O)/C(=C/c2cccc(Br)c2)SC1=S)N1CCCC1	none
COc1ccc(-c2ccc(NC(=O)c3ccc(Br)o3)cc2)nn1	none
CCC(=O)NC(c1ccco1)c1cc(Cl)c2ccccc2c1O (stereo unspecified)	Sm TGR inh inconclusive
COc1ccc(C(=O)Cn2c(C)nc([N+](=O)[O-])c2Br)cc1	Sm TGR inh 2.5µM
CC(C)(CO)C(O)C(=O)NCCCO (stereo unspecified)	AmpC detergent inconclusive
COc1ccccc1S(=O)(=O)CC(O)COc1ccccc1Cl (stereo unspecified)	none
COCCn1c(C)cc2c(c1=O)C(c1ccccc1F)C(C#N)=C(N)O2 (stereo unspecified)	none
S=c1[nH]nc(-c2ccccc2Cl)n1/N=C/C=C/c1ccco1	Sm TGR inh 20µM, AmpC inh no detg inconclusive
COc1cccc(N2C(=O)CC(N3CCN(C(=O)c4ccco4)CC3)C2=O)c1 (stereo unspecified)	Sm TGR inh inconclusive
CCOc1ncccc1C(=O)OCC(=O)N(CC)c1ccccc1	none
CCOC(=O)c1c(-c2ccc(OC)cc2)csc1/N=C/C1=C(O)CCCC1=O	none
Cn1c(COc2ccccc2O)[n+](C)c2ccccc21	none
CCCCOc1ccc(C2OC34CCCCC3C(C#N)(C#N)C2(C#N)C(=N)O4)cc1 (stereo unspecified)	Sm TGR inh inconclusive, AmpC detergent inconclusive
COc1cc(C(=O)NCC(c2ccco2)S(=O)(=O)c2cccs2)cc(OC)c1OC (stereo unspecified)	Sm TGR inh 8.9µM (no result: AmpC inh no detg)
COc1cccc(CC2(CO)CCCN(Cc3ccccc3Cl)C2)c1 (stereo unspecified)	AmpC detergent inconclusive
Cc1c(O)c(CN2CCCC2)cc2c3c(c(=O)oc12)CCC3	Sm TGR inh inconclusive
O=C1CN(C(=O)CSc2nnnn2C2CC2)c2ccccc2N1	AmpC detergent inconclusive
Cc1ccc2oc(-c3ccc(C)c(NC(=O)c4ccc(N5CCC(C)CC5)c([N+](=O)[O-])c4)c3)nc2c1	none (no result: AmpC inh no detg)
CCC(C)Sc1cc(C)c(C#N)c2nc3ccccc3n12 (stereo unspecified)	none
O=c1oc2cc(O)c(Cl)cc2c2ccccc12	none
CCOc1ccc(S(=O)(=O)NCc2ccccn2)cc1NC(=O)c1ccccc1F	none
CCc1cc(/C(Cc2ccccn2)=N\Nc2ccccc2)c(O)cc1O	Sm TGR inh inconclusive, AmpC inh no detg 25µM
COc1cc(CN2CCNC(=O)C2CC(=O)N(Cc2nccn2C)C(C)C)cc(OC)c1 (stereo unspecified)	Sm TGR inh inconclusive
COc1ccc(CNC(=O)CN(c2ccccc2OC)S(=O)(=O)c2cccs2)cc1	none (no result: Sm TGR inh, AmpC detergent)
CCOC(=O)CSc1cc(C)c(C#N)c2nc3ccccc3n12	Sm TGR inh 2.51µM
COc1ccc(S(=O)(=O)NCCc2ccco2)cc1OC	AmpC detergent inconclusive
COc1ccc(CNC(=O)C(c2ccc(C)o2)N(C(=O)c2csnn2)c2ccc(C(C)C)cc2)cc1 (stereo unspecified)	none
CCN(Cc1nc2ccccc2c(=O)[nH]1)C(=O)c1cc2c(s1)CCCCC2	none
Nc1ccc(C2=Nc3cccc4cccc(c34)N2)cc1	Sm TGR inh inconclusive, AmpC inh no detg inconclusive
COCC(=O)Nc1cc(C)c2c(=O)oc3ccccc3c2n1	none
COCCn1c(C)cc(O)c(C(c2ccccc2F)N2CCN(c3ccccc3)CC2)c1=O (stereo unspecified)	Sm TGR inh 4.47µM (no result: AmpC inh no detg)
CC(=O)c1cccc(NC(=S)NC(=O)c2ccccc2)c1	Sm TGR inh 28.2µM
CC(=O)C[C@H](O)CC(=O)[C@H]1OC(=O)CCCCCCc2ccccc21	none (no result: Sm TGR inh, AmpC detergent)
Cc1ccc(C=C2C(Cl)=C(Cl)C(Cl)=C2Cl)cc1	Sm TGR inh 0.631µM, AmpC inh no detg 15.8µM
C=CCNC(=S)Nc1ccc(OC(=O)Nc2ccc(Cl)c(Cl)c2)cc1	Sm TGR inh 35.5µM
Cc1ccc2ncccc2c1NC(=S)NC(=O)c1ccccc1	Sm TGR inh 20µM, AmpC detergent inconclusive
O=c1oc(Cl)c(Cl)c2ccccc12	Sm TGR inh 3.2µM
C#CC[N+]1(CC#Cc2cccc3ccccc23)CCOCC1	Sm TGR inh 28µM
CCC(=O)N1CCc2cc(S(=O)(=O)CCC(=O)N3CCN(c4ccc(C(C)=O)cc4)CC3)ccc21	AmpC detergent inconclusive
COc1cc(CN(C(=O)COc2ccc(Br)cc2)c2ccccn2)cc(OC)c1OC	none (no result: AmpC inh no detg)
COc1ccccc1-c1nnc(SC(C)C(=O)O)n1-c1ccccc1 (stereo unspecified)	none (no result: Sm TGR inh)
COc1ccc(-n2c(=O)c3ccccc3n(Cc3ccc(F)cc3Cl)c2=O)cc1OC	none (no result: AmpC inh no detg)
O=C(COC(=O)C1CC1)c1c[nH]c2ccccc12	AmpC detergent inconclusive
C=CCNC(=S)Nc1ccc2cn[nH]c2c1	Sm TGR inh 39.8µM
C=CCn1c(=O)c2c(nc(-n3nc(C)cc3C)n2C)n(C)c1=O	AmpC detergent inconclusive
Cc1ccccc1C(O)c1ccncc1 (stereo unspecified)	none
CCOc1ccc(C(=O)NCc2nnnn2-c2ccc(C)c(C)c2)cc1OCC	none (no result: AmpC inh no detg)
CCSc1ncc(Cl)c(C(=O)N2CCN(c3ccc(OC)cc3)CC2)n1	none (no result: AmpC inh no detg)
N#CC(Br)Br	Sm TGR inh 50µM
O=C1NC(=O)C(Cc2cccs2)C(=O)N1	Sm TGR inh 39.8µM, AmpC detergent inconclusive
O=c1[nH]c2ccc(NC(=S)NCc3ccccc3)cc2[nH]1	Sm TGR inh 8.91µM, AmpC detergent inconclusive
CC1=Nc2cccc3cccc(c23)N1	Sm TGR inh 40µM
CCN(CC)C(=O)c1[nH]cnc1C(=O)NC1CCN(C(=O)OC(C)(C)C)CC1	none
Cc1[nH]c2ccccc2c1C(c1ccccn1)c1c(C)[nH]c2ccccc12	Sm TGR inh 5.62µM
Cc1ccc2ncccc2c1NS(=O)(=O)c1ccccc1	none
Cc1ccc(C2=NCCn3nc4cc(C(F)(F)F)ccc4c32)cc1	none
Cc1nc(-c2ccc(S(=O)(=O)N3CCN(c4cccc(C)c4C)CC3)cc2)co1	none
O=C(CSC1CS(=O)(=O)c2cc([N+](=O)[O-])ccc21)NNC(=O)c1ccccc1 (stereo unspecified)	none
c1ccc2c(c1)ncn2CCn1cnc2ccccc21	none
Cc1ccc(-c2nc3ncccn3c2Nc2ccccc2C)o1	Sm TGR inh 40µM
CC(C)C(OC(=O)c1nsc(Cl)c1Cl)C(=O)NCC1CCCO1 (stereo unspecified)	none
CCOC(=O)c1cccc(NC(=O)CCn2nc(C)c3c(C)n(-c4ccccc4)nc3c2=O)c1	none (no result: AmpC inh no detg)
C/C(CCc1oc2ccc(Cl)cc2c1-c1ccc(C)o1)=N\O	Sm TGR inh 25.1µM
CCN(c1ccc(C)cc1)S(=O)(=O)c1nnc(NC(=O)c2ccco2)s1	Sm TGR inh 22.4µM, AmpC detergent inconclusive
COc1ccc(C(=O)NC(=S)Nc2ccc3[nH]c(=O)[nH]c3c2)cc1	none
Cc1cc(C)c2[nH]c(=O)c(C(c3nnnn3C(C)(C)C)N3CCN(C(=O)c4ccco4)CC3)cc2c1 (stereo unspecified)	Sm TGR inh 79µM
